The list is not random: actives were taken first. Their share in the collection is about 3.3%.
BRCT inh green: BRCA1 BRCT-phosphoprotein interaction inhibition; 75,000 tested, 0.05% active; BRCA1 BRCT-phosphopeptide binding, green fluorescence polarization; P38398; Potency, µM (series often up to 76.9 µM), for inactives: at the highest dose activity change, negative = inhibition, actives largely listed as inhibitors; AID 875;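 also: potency is read from the fitted curve at half-maximal effect; plate controls were peptide without protein for full effect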
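Fluorescence polarization: His-tagged BRCT (~35 kDa BRCA1 C-terminus, 250 nM) bound to 100 nM fluorescein-labeled phosphorylated 10-aa BACH1 peptide, pH 7.3 phosphate buffer with DTT and Tween 20. Compounds incubated 12 min at room temperature; inhibition read as lowered polarization.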
Hsp90 Hop PPI: changes Hsp90-Hop TPR2A binding signal, up or down; AlphaScreen TPR2A-His6 binding biotin-Hsp90 C-terminal peptide; Potency, µM (highest dose often 57 µM), for inactives: at the top dose activity change, negative = inhibition; 71,000 tested, 0.44% active; AID 595; active = well fitted curve in either direction with a large enough effect; inconclusive = small, poorly fitted or top-dose-only effect, or another doubt; also: potency is read from the fitted curve at half-maximal effect; % is scaled to controls: 0 for no effect and ±100 for the full control effect
TSHR agonist: agonists of human thyroid stimulating hormone receptor | P16473 | HEK293-CNG-TSHR cells (CNG channel as cAMP sensor), membrane potential dye, cAMP | Potency, µM (series often up to 57.1 µM), without a hit: at the top dose activation, hits mostly activators | 73,000 tested, 0.48% active; active = well fitted activation curve with a large enough effect in the main read-out, with a control signal flat, not every such curve was filed as active; inconclusive = small, poorly fitted or top-dose-only effect, or a change in a side signal; inactive = no such curve, though single readings can be large or run the other way; % of control where 0% means no effect;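 also: the control signal comes from parental cells without the receptor; potency is read from the fitted curve at half-maximal effect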
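HEK 293 cells stably expressing TSHR and a modified CNG channel, with CNG-only parental cells as counterscreen, were preloaded 60 min at room temperature with membrane potential dye containing 100 uM RO 20-1724. Compound exposure was 30 min, and depolarization was read as fluorescence at 590 nm.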
YjeE inh: inhibitors of E. coli YjeE (TsaE); P0AF67; purified YjeE enzyme, qHTS inhibition assay; Potency, µM; 71,000 tested, 0.05% active
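Purified YjeE (10 uM) with BODIPY Texas Red-labeled ADP probe (2 uM); compounds pin-transferred, 15 min at room temperature. Binding inhibition read as decreased fluorescence polarization; ADP titration as control.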
HEK293 cAMP ctrl: raises cAMP in parental HEK293 cells, TSHR agonist counter-screen | parental HEK293 CNG cAMP sensor, membrane potential fluorescence | Potency, µM (series often up to 57.1 µM), without a hit: at the highest dose activation, actives largely listed as activators | 73,000 tested, 2.5% active | AID 938; also: potency is read from the fitted curve at half-maximal effect; % of control where 0% means no effect; nearly all actives have a fitted effect of over 55% in size
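Parental HEK 293 cells stably expressing a cAMP-gated CNG channel were loaded with membrane potential dye containing 100 uM RO 20-1724 for 60 min. Compound added for 30 min; depolarization read as fluorescence intensity at 590 nm.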
BRCT PPI red: disrupts BRCA1 BRCT binding to phosphoprotein, red fluorophore readout. P38398. Potency, µM (top dose mostly 76.9 µM), inactives show at the highest dose activity change, negative = inhibition, hits mostly inhibitors. AID 892. BRCT-phosphopeptide binding, red fluorescence polarization. 75,000 tested, 0.03% active; also: % is scaled to controls: 0 for no effect and ±100 for the full control effect
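Rhodamine-labelled pBACH1 10-mer (100 nM) bound to BRCT domain (100 nM) at pH 7.3; compounds incubated 12 min room temperature, polarization read. Free peptide defines full inhibition; unlabelled decapeptide titrated as control.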
HEK293 cAMP cnt: counter-screen for TSH receptor agonists: cAMP in parental HEK293 cells; AID 953; activity change, negative = inhibition, % at 32.9 µM; shares compounds with TSHR agonist; 150 tested, under 10 active; parental HEK293 CNG biosensor, cAMP membrane potential fluorescence
Numbers without * were called inactive; i = inactive; ? = inconclusive; nt = not tested or not shown; [ ] = another dose, or the depositor's remark. Unless noted, calls follow the shape of the dose curve; as a rule, active = well fitted curve in the direction sought with a large enough effect; inconclusive = small, poorly fitted or top-dose-only effect, or another doubt; inactive = no such curve, though single readings can be large; an effect the other way counts as inactive or inconclusive.

SMILES	BRCT inh green	Hsp90 Hop PPI	TSHR agonist	YjeE inh	HEK293 cAMP ctrl	BRCT PPI red	HEK293 cAMP cnt
Cc1nc2ccc(NC(=O)c3ccc(S(=O)(=O)N4CCOCC4)cc3)cc2s1	-1.1%	-1.9%	26.2%	i	31.0%	0.8%	?
CCOc1ccc(N(CC(=O)NC(C)(C)C)S(=O)(=O)c2c(C)noc2C)cc1	-1.4%	-0.4%	12.3%	i	18.2%	-1.9%	6.9[25.6 µM]
O=C1N(c2ccccc2)C2CS(=O)(=O)CC2N1c1ccc(Cl)c(Cl)c1 (configuration not stated)	-2.3%	nt	-5.3%	nt	-17.1%	0.7%	-23.3[25.6 µM]
COc1ccc(-c2oc3ccccc3c(=O)c2O)cc1OC	-4.6%	nt	nt	nt	nt	1.9%	nt
CCOc1ccc(N(CC(=O)NCc2cccs2)S(=O)(=O)c2c(C)noc2C)cc1	-0.3%	-0.2%	31.6µM*	i	6.4%	-0.7%	9.5
Cc1nc2ccc(Br)cn2c(=O)c1Cl	-0.1%	-4.3%	7.0%	i	-2.3%	-1.1%	-3.1[25.6 µM]
COc1ccc2c(C)cc(=O)oc2c1C	0.0%	-1.0%	10.7%	i	6.8%	-3.5%	-51.8[25.6 µM]
COc1ccc(S(=O)(=O)NCCC(=O)NCc2ccc(F)cc2)cc1	0.9%	-5.4%	nt	i	0.7%	-0.6%	-8.9
O=C(c1cccc(F)c1)N1CCC2(CC1)CN(c1ccccn1)C2	-2.7%	-0.8%	0.5%	i	10.6%	-0.3%	nt
Cc1cc(NC(=O)CSc2nnnn2C2CCCC2)no1	-2.1%	-1.2%	-5.2%	i	2.5%	-0.4%	nt
COc1cccc2c1C(=N)c1c(O)c3c(c(O)c1C2=O)C[C@](O)(C(C)=O)C[C@@H]3O[C@H]1C[C@H](N)[C@@H](O)[C@H](C)O1	-0.5%[15.4 µM]	-27.5%[11 µM]	0.1%[11.4 µM]	i	-8.9%[11.4 µM]	-1.7%[15.4 µM]	nt
C=C1CC[C@H]2C(C)(C)[C@H](O)CC[C@]2(C)[C@@H]1COc1ccc2ccc(=O)oc2c1	nt	-2.0%	?	i	?	nt	nt
Cc1ccccc1-n1nc(C)c2cc(C(=O)N3CCN(S(=O)(=O)c4ccc(F)cc4)CC3)sc21	1.2%	-2.0%	15.8µM*	i	9.8%	-0.9%	-1.2
Cc1ccc(C)c(N(C(=O)Cn2nnc(-c3cccs3)n2)C(C(=O)NC2CC2)c2ccc(C)o2)c1 (configuration not stated)	-1.2%	-1.8%	7.94µM*	i	28.2%	1.4%	?
CCN(c1ccccc1)S(=O)(=O)c1ccc(Oc2ccc(-n3ccnc3)cc2)nc1	-1.7%	-12.7%	25.1µM*	i	19.8%	0.6%	-1.6
O=C(c1ccco1)N1CCC2(CCN(Cc3ccncc3)CC2)CC1	-3.6%	1.0%	2.7%	i	-5.3%	-0.3%	nt
CCOc1ccc(N(CC(=O)Nc2ccc(C)cc2)S(=O)(=O)c2c(C)noc2C)cc1	-3.1%	-3.9%	2.7%	i	3.3%	0.4%	5.3[25.6 µM]
CC(=O)c1sc(NC(=O)C=C(C)C)nc1C	0.5%	-3.1%	-5.0%	i	1.5%	-1.2%	nt
O=C(c1ccccc1Cl)N1CCN(c2ccccn2)CC1	-3.1%	-1.6%	-8.1%	i	2.8%	-0.8%	nt
Cc1ccccc1NC(=O)CSc1nnc(-c2ccoc2C)n1CCc1ccccc1	4.4%	-13.6%	10µM*	i	24.6%	-2.1%	20.3
O=S1(=O)N=C(Oc2ccccc2)c2ccccc21	1.3%	0.9%	-0.2%	i	8.6%	2.0%	-6.8[25.6 µM]
O=C1c2ccccc2C(=O)c2c1ccc(N1C(=O)c3ccccc3C1=O)c2-c1c(N2C(=O)c3ccccc3C2=O)ccc2c1C(=O)c1ccccc1C2=O	nt	-0.7%[11 µM]	1.4%[11.4 µM]	i	-10.2%[11.4 µM]	nt	nt
Cn1c(=O)c(-c2ccc(Cl)cc2)nc2cnc(N3CCOCC3)nc21	-1.5%	-6.6%	-2.9%	i	10.1%	-1.9%	nt
